Legend:
Assay in all cases: PBM binding z-score (relative to random genomic background probes); higher = stronger binding; sequences stand for … in GC…GCGATTGACAGCGTAGAATGAAGG
[1] = tested on: PPARg:RXRa DBDmut IVT, anti-RXR (DBD mutation: RXRa K156A/R161A, NR concentration 270 nM, RXRa partner concentration 90 nM)
Procedure, shortened: (§1)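 Custom Agilent 4×180K protein-binding microarrays carried double-stranded probes. Their 34-nt variable regions held direct-repeat seeds, single-nucleotide variants, half-site ablations and random human genomic background sequences. Arrays were incubated 1 h with ligand-free nuclear receptor dimers in PBS pH 7.4, 2% milk, 0.02% Triton X-100, 1 mM DTT, 0.2 mg/mL BSA and 0.4 mg/ml salmon testes DNA. Antibodies against each partner (one per run) detected binding, and scanned fluorescence was regression-normalized. Binding z-scores use random background probes as reference.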

[2] = tested on: PPARg:RXRa IVT, anti-PPARg (NR concentration 270 nM, RXRa partner concentration 90 nM)
Procedure, shortened: as §1

[3] = tested on: PPARg DBDmut:RXRa IVT, anti-PPARg (DBD mutation: PPARg1 K132A/R137A, NR concentration 270 nM, RXRa partner concentration 90 nM)
Procedure, shortened: as §1

[4] = tested on: PPARg DBDmut IVT, anti-PPARg (DBD mutation: PPARg1 K132A/R137A, NR concentration 270 nM)
Procedure, shortened: as §1

[5] = tested on: PPARg homodimer (NR concentration 180 nM)
Procedure, shortened: as §1

[6] = tested on: PXR:RXRa (NR concentration 270 nM, RXRa partner concentration 90 nM)
Procedure, shortened: as §1

[7] = tested on: PXR homodimer (NR concentration 270 nM)
Procedure, shortened: as §1

[8] = tested on: RARa:RXR (NR concentration 270 nM, RXRa partner concentration 90 nM)
Procedure, shortened: as §1

[9] = tested on: RARa homodimer (NR concentration 270 nM)
Procedure, shortened: as §1

[10] = tested on: RARb:RXRa (NR concentration 270 nM, RXRa partner concentration 90 nM)
Procedure, shortened: as §1

[11] = tested on: RARb homodimer (NR concentration 270 nM)
Procedure, shortened: as §1

[12] = tested on: RARg:RXRa (NR concentration 270 nM, RXRa partner concentration 90 nM)
Procedure, shortened: as §1

[13] = tested on: RARg homodimer (NR concentration 270 nM)
Procedure, shortened: as §1

[14] = tested on: RXRa DBDmut IVT, anti-RXR (DBD mutation: RXRa K156A/R161A, NR concentration 90 nM)
Procedure, shortened: as §1

[15] = tested on: RXRa homodimer (NR concentration 180 nM)
Procedure, shortened: as §1

[16] = tested on: THRa:RXRa (NR concentration 90 nM, RXRa partner concentration 90 nM)
Procedure, shortened: as §1

[17] = tested on: THRa homodimer (NR concentration 90 nM)
Procedure, shortened: as §1

[18] = tested on: VDR:RXRa (NR concentration 270 nM, RXRa partner concentration 90 nM)
Procedure, shortened: as §1

[19] = tested on: VDR homodimer (NR concentration 270 nM)
Procedure, shortened: as §1

Sequence | PBM binding z-score [1] | PBM binding z-score [2] | PBM binding z-score [3] | PBM binding z-score [4] | PBM binding z-score [5] | PBM binding z-score [6] | PBM binding z-score [7] | PBM binding z-score [8] | PBM binding z-score [9] | PBM binding z-score [10] | PBM binding z-score [11] | PBM binding z-score [12] | PBM binding z-score [13] | PBM binding z-score [14] | PBM binding z-score [15] | PBM binding z-score [16] | PBM binding z-score [17] | PBM binding z-score [18] | PBM binding z-score [19]
AGTCAAAGTTCAGGAGGAGGTAACGTAAAGCACG | -0.11 | 2.24 | 0.683 | 1.05 | 2.81 | 3.09 | 1.96 | 3.17 | 1.91 | 4.57 | 3.59 | 5.4 | 4.92 | 3.04 | 3.26 | 2.88 | 0.548 | 2.89 | 2.16
CCTACTGGGGCAAAAAGGTCATTGATGCCGATAA | 4.52 | 5.48 | 0.778 | 1.73 | 5.37 | 5.17 | 5.54 | 5.35 | 2.82 | 4.08 | 4.23 | 4.99 | 4.5 | 0.866 | 4.63 | 2.9 | 0.176 | 5.42 | 3.13
CCTCCTGGGCCATTCAGAGGTCATTGATCATATG | 0.035 | 1.4 | -0.946 | -1.05 | 2.13 | 4.87 | 2.7 | 4.93 | 0.138 | 3.04 | 4.15 | 4.79 | 3.13 | 0.494 | 4 | 3.3 | 1.39 | 3.97 | 3.92
CCTACTCGGCCACGAAAGGTCATTGATTCAGTGA | 2.57 | 2.28 | -0.0183 | -0.203 | 3.66 | 5.12 | 1.83 | 5.43 | 1.61 | 4.03 | 4.79 | 4.8 | 4.78 | 0.99 | 5.02 | 3.53 | 1.03 | 4.1 | 2.62
TCAGACAGGTGAAGGTAACTGAGGTACGCAGTCG | 2.45 | 1.54 | 0.121 | -0.373 | 0.384 | 0.388 | -0.0672 | 0.874 | 0.545 | 1.04 | 0.685 | 0.664 | 0.586 | 1.05 | 1.18 | 1.31 | 0.494 | 0.737 | -0.194
ATACCAGGGTGATCGTGAGGTCGTTGATACTAAC | 0.0988 | 1.34 | 0.464 | 0.118 | 1.12 | 3.24 | 1.47 | 2.44 | 0.625 | 1.23 | 1.83 | 2.26 | 0.727 | 0.415 | 1.78 | 3.38 | 2.62 | 3.22 | 2.64
TCTGCTCGGTCAACGATGGTCAGCTAATCTGCTA | 1.1 | 1.1 | -0.37 | -0.828 | -0.45 | -0.246 | -1.09 | -0.0627 | -0.906 | 2.59 | 1.65 | 1.41 | 2.83 | 0.129 | 0.25 | 0.269 | -0.89 | -0.245 | -0.978
TCATATAGGAAAACAGGTGAAAGTCCGTAAGTTA | 2.83 | 1.11 | 0.0218 | 0.116 | 0.804 | 0.845 | 0.476 | 1.14 | 1.74 | 0.355 | 0.455 | 0.219 | 0.0668 | 1.81 | 1.17 | 0.338 | 0.187 | 1 | 0.639
TCTTGTAGATCAGCAGGTTAAGTAAGCTGGCCAA | 1.65 | 0.766 | -0.114 | -0.0421 | 0.0118 | 0.266 | -0.355 | 0.553 | -0.134 | 0.298 | 0.124 | -0.106 | -0.396 | 0.597 | 0.384 | 0.37 | -0.0624 | 0.413 | -0.499
TCTAGCAGGCCAGACGGTCACTCAAGAGGTACGG | 0.883 | 0.0624 | -0.226 | -0.934 | -0.417 | -0.727 | -0.716 | -0.457 | -0.452 | 1.04 | 1.12 | 0.224 | 0.8 | -0.226 | 0.291 | -0.447 | -0.799 | -0.346 | -1.01
CCTGCTAGGTCGATGGTCAGCTAAAGCAGCTCGC | 0.713 | 0.603 | -1.63 | -0.626 | -0.348 | -0.314 | -0.494 | -0.143 | -0.87 | 1.03 | 0.8 | 0.222 | 0.416 | 0.224 | -0.11 | 0.103 | -0.265 | -0.292 | -0.719
ACAGACAGGTGAGTGAAGGTAACTCAGCTGGACG | 0.432 | 0.804 | 0.0951 | 0.079 | -0.0829 | -0.379 | -0.472 | 0.0819 | -0.173 | 0.67 | 0.005 | 0.297 | 0.64 | -0.506 | 0.428 | 1.51 | -0.394 | -0.401 | -0.355
TGAAGGAGGTTAAAGATCAGGGAACGTGGCGTCG | 1 | 2.36 | 0.183 | -0.165 | 1.34 | 1.63 | 0.472 | 2.7 | 0.897 | 1.74 | 1.01 | 1.89 | 0.932 | -0.223 | 3.25 | 1.26 | 0.214 | 1.24 | 0.438
CGACCAAGGTCATAGGAGGTCAGTGAAGACAGAT | 3.37 | 4.52 | 0.399 | -0.258 | 5.37 | 6.88 | 4.39 | 6.18 | 2.16 | 5.22 | 5.12 | 6.79 | 7.3 | 3.53 | 6.92 | 5.03 | 2.69 | 6.59 | 4.77
CGTACAAGGTCAGAGAGGTCAGTGAATGCCGAGT | 3.77 | 4.39 | 1.15 | 1.93 | 3.94 | 6.31 | 12.2 | 5.87 | 1.83 | 5.17 | 5.31 | 6.28 | 7.24 | 3.52 | 5.95 | 4.23 | 2.64 | 7.46 | 6
CGTCCAAGGTCATAGGAGGACAGTGAAGACAGAT | 2.87 | 3.57 | 0.568 | 0.524 | 3.01 | 5.67 | 1.55 | 4.89 | 1.62 | 4.98 | 4.12 | 5.65 | 6.13 | 3.71 | 5.55 | 4.99 | 2.83 | 5.21 | 3.3
ACTAGCAGGCCAAGTTTGAGTCACTCAAACAAAG | 0.376 | 0.193 | -0.678 | 0.262 | -0.297 | -0.433 | -0.248 | -0.0649 | -1.17 | 0.293 | -0.195 | 0.0466 | 0.196 | -0.27 | -0.333 | -0.188 | -0.77 | -0.614 | -0.27

— the supplement of paper PMC6555819
